Reference: PubChem BioAssay (NCATS)
Where “and” joins values, the source holds several entries; their conditions need not be identical. Equal entries are not always repeated. Inconclusive results are not listed. Calls of active or inactive are those of the source. Unless noted, the call rests on the fitted dose curve; in most records, active means well fitted curve in the direction sought with a large enough effect; inconclusive means small, poorly fitted or top-dose-only effect, or another doubt; inactive means no such curve, though single readings can be large; an effect the other way counts as inactive or inconclusive.

Tests used:
[1] = target: Glucocorticoid receptor (Homo sapiens) (UniProt P04150); test: GR-GFP Redistribution (AID 450;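 active means compounds whose dose series gives a full or clear partial fitted curve of increased nuclear translocation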; further: potency means the concentration at half of the fitted maximal effect); details: U2OS GR-GFP nuclear translocation, laser cytometry, 2 h
[2] = target: Glucocorticoid receptor (Homo sapiens) (UniProt P04150); test: GR-EFC Redistribution (AID 451; calls by dose curve; further: potency means the concentration at half of the fitted maximal effect); details: CHO-K1 GR-EFC translocation, beta-gal luminescence, 2 h
Summary of the method: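 Translocation of GR-ED fusion to nuclear EA restores b-gal, read by luminescence after 1 h room-temperature detection. Engineered CHO-K1 biosensor cells, 1,000/well, exposed 2 h at 37 C to titrations up to 46 uM final.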

[3] = target: Mitogen-activated protein kinase 10 (Mus musculus) (UniProt Q61831); test: JNK3 AlphaScreen Assay (AID 530; active means well fitted curve in either direction with a large enough effect, not every such curve was filed as active;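 further: kinase came from lysate of stimulated human HepG2 cells; signal reports phosphorylation of biotinylated GST-cJun 1-79 at Ser73 with 10 µM ATP; on the % scale 0 is the no-effect control and ±100 the full control effect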)
Summary of the method: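 qHTS titrations with 15 min compound pre-incubation before adding ATP (10 uM final). Read-out: AlphaScreen of Ser73-phosphorylated biotin-GST-cJun using HepG2 lysate JNK3 activated by IL-1β and TNFα.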

[4] = target: Cytochrome P450 2D6 (Homo sapiens) (UniProt P10635); test: qHTS Assay for Inhibitors and Substrates of Cytochrome P450 2D6 (AID 891); further: potency means the concentration at half of the fitted maximal effect; nearly all actives have a fitted effect of over 60% in size
Summary of the method: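 Luminescent read-out of luciferin formed by 5 nM human CYP2D6 demethylating 30 uM Luciferin-ME EGE (Km level) over 60 min at room temperature after NADPH regeneration addition. Data normalized to full inhibition by 1.43 uM quinidine.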

[5] = target: Cytochrome P450 2C19 (Homo sapiens) (UniProt P33261); test: qHTS Assay for Inhibitors and Substrates of Cytochrome P450 2C19 (AID 899); further: nearly all actives have a fitted effect of over 60% in size; further: potency means the concentration at half of the fitted maximal effect
Summary of the method: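 5nM enzyme + 10uM Luciferin-H EGE (=KM), 50mM KPO4; cpd pin-transferred, 10 min 37C; NADPH regen, 60 min 37C; stopped w/ luciferin detection reagent, 20 min; luminescence. Normalized to 57uM ketoconazole (AC100).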

[6] = qHTS Assay for Lipid Storage Modulators (AID 1519; calls by dose curve); details: Drosophila S3 cells, BODIPY lipid droplet/cell ratio, laser cytometry, cells loaded with oleic acid; for activity change, negative = inhibition: at 57.5 µM (top of the series)
Summary of the method: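 Cells seeded at 5,000 per well were treated with compounds over a concentration series and loaded with oleic acid (400 uM, as added). Lipid droplet fluorescence (488 nm excitation, 500-530 nm channel) was read by laser-scanning cytometry and normalized to 20 uM Triacsin C.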

[7] = target: Ubiquitin carboxyl-terminal hydrolase 1 (Homo sapiens) (UniProt O94782); test: Inhibitors of USP1/UAF1: Pilot qHTS (AID 504865);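 further: rhodamine fluorescence freed from ubiquitin-rhodamine substrate followed over time; top concentration of the series differs between compounds; on the % scale 0 is the no-effect control and ±100 the full control effect; nearly all actives have a fitted effect of over 35% in size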
Summary of the method: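 In 50mM HEPES pH 7.8 containing 0.5mM EDTA, 1mM TCEP, 0.1 mg/ml BSA and 0.01% Tween-20, 1nM USP1/UAF1 is exposed to compound for 15 min, then Ub-Rho (150nM final) is added and fluorescence is read over time.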

[8] = target: DNA dC->dU-editing enzyme APOBEC-3G (Homo sapiens) (UniProt Q9HC16); test: qHTS for inhibitors of Vif-A3G interactions: Validation (AID 588379); further: 0% is about no effect
Summary of the method: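 Yellow fluorescence (Ex 488, Em 500-530) of Vif-coexpressing HeLa A3G-eYFP cells, scanned by Acumen cytometer, reports blocked A3G degradation. Cells plated at 700/well overnight at 37 deg C before compound addition, then a further overnight compound incubation at 37 deg C.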

[9] = test system: Zika virus NS2B-NS3 protease; test: Primary screen GU AMC qHTS for Zika virus inhibitors (AID 1347154);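 further: 0% = no-inhibitor control and -100% = no-enzyme control; nearly all actives have a fitted effect of over 70% in size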
Summary of the method: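 Fluorogenic AMC-substrate cleavage by noncovalent NS2B-NS3 protease complex (25 nM, pH 8.0 Tris buffer with Tween 20) followed for 15 minutes at room temperature (~20% conversion). Percent inhibition from ex340/em450 signal change, fitted by 4-parameter Hill equation.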

[10] = AP1 Signaling Pathway (AID 357; active means well fitted curve in either direction with a large enough effect, not every such curve was filed as active;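 further: ME-180 reporter cells stimulated with EGF at its EC50 level; on the % scale 0 is the no-effect control and ±100 the full control effect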); details: ME-180 AP-1-bla reporter, EGF-induced, beta-lactamase ratio, 5 h; at 38 µM (top of the series)
Summary of the method: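 A ratiometric CCF4 readout (405 nm excitation; 460 and 530 nm emission) quantified AP-1-driven beta-lactamase in ME-180 cells after 5 h with compound and EC50 EGF; AC50 values were derived for activators and inhibitors.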

[11] = target: Cytochrome P450 1A2 (Homo sapiens) (UniProt P05177); test: p450-cyp1a2 (AID 410; calls by dose curve; further: potency means the concentration at half of the fitted maximal effect;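 on activity change, negative = inhibition: -100% = full effect of reference inhibitor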)
Summary of the method: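 Luminescent demethylation readout: Luciferin-ME (100uM, equal to Km) turned over by 20nM CYP1A2 for 60 min at room temperature after NADPH regeneration addition, following 10 min compound preincubation. Normalization used 57 uM furafylline as full inhibition.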

[12] = Stat Signaling Pathway (AID 446; active means well fitted curve in either direction with a large enough effect, not every such curve was filed as active;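 further: ME-180 cervical cancer cells given 40 pM IL-6 alongside compound; SIE-controlled beta-lactamase reporter measured as 460/530 nm FRET emission ratio; on the % scale 0 is the no-effect control and ±100 the full control effect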); details: ME-180 (cervical carcinoma) SIE beta-lactamase reporter, IL-6 stimulated, 5 h; at 38 µM (top of the series)
Summary of the method: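 Compound effects on IL-6-induced STAT reporter activity were measured in ME-180 cells. After overnight culture, cells were co-treated with 40 pM IL-6 for 5 hrs before beta-lactamase substrate loading at room temperature.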

[13] = target: Guanine nucleotide-binding protein G(i) subunit alpha-1 (Homo sapiens) (UniProt P63096); test: qHTS Assay for Inhibitors of RGS12 GoLoco Motif Activity (Green Fluorophore) (AID 879);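 further: 0% = labeled peptide with Gαi1 and full inhibition = labeled peptide alone without protein; negative values mean loss of peptide binding seen as reduced polarization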
Summary of the method: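 A drop in FITC polarization marked displacement of the FITC-tagged RGS12 GoLoco peptide (10 nM) from Gαi1 (50 nM). Compounds were incubated 10 min at room temperature in Tris pH 7.5 buffer containing 150 mM NaCl, 0.1 mM GDP and 0.05% NP40; unlabeled peptide titration served as control.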

[14] = target: Cytochrome P450 3A4 (Homo sapiens) (UniProt P08684); test: qHTS Assay for Inhibitors and Substrates of Cytochrome P450 3A4 (AID 884); further: potency means the concentration at half of the fitted maximal effect; nearly all actives have a fitted effect of over 50% in size
Summary of the method: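 Luminescent readout of luciferin produced by CYP3A4 (20 nM) dealkylation of Luciferin-PPXE, 25 uM (its KM). NADPH-driven reaction ran 60 min at RT after 10 min compound preincubation; data scaled to 57 uM ketoconazole as 100% inhibition.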

[15] = target: Cytochrome P450 3A4 (Homo sapiens) (UniProt P08684); test: qHTS Assay for Activators of Cytochrome P450 3A4 (AID 885); further: nearly all actives have a fitted effect of over 65% in size
Summary of the method: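 CYP3A4 activity: Luciferin-PPXE O-dealkylation, 25uM substrate, 200mM KPO4, RT throughout. Read-out is luciferase luminescence; higher values reflect activation.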

[16] = qHTS Assay for Identification of Small Molecule Antagonists for NFkB Signaling Pathway (AID 895; active means well fitted inhibition curve with a large enough effect in the signal ratio, with a control signal flat, not every such curve was filed as active; the % refers to the signal ratio; further: on the % scale 0 is the no-effect control and ±100 the full control effect)
Summary of the method: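 Beta-lactamase reporter read-out (460 and 530 nm emission ratio, 405 nm excitation, 2 hrs substrate loading RT) after 5 hr stimulation with 10 pM TNF alpha in compound-treated NFkB-bla ME-180 cells in low-serum medium.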

[17] = target: Muscarinic acetylcholine receptor M1 (Rattus norvegicus) (UniProt P08482); test: qHTS Assay for Antagonists of Acetylcholine Muscarinic M1 Receptor: Kinetic Measurement of Intracellular Calcium Response (AID 943); further: potency means the concentration at half of the fitted maximal effect; nearly all actives have a fitted effect of over 75% in size
Summary of the method: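 Antagonism measured as reduction of carbachol-evoked (EC80, 100 nM final) calcium flux in rat M1-CHO cells after 10 min compound exposure. Fluo-4 signal read kinetically; ratio of maximal to basal fluorescence.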

[18] = target: Pyruvate kinase (Leishmania mexicana) (UniProt Q27686); test: qHTS Validation Assay for Inhibitors of Leishmania Mexicana Pyruvate Kinase (AID 945);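 further: 0% = DMSO only neutral control wells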
Summary of the method: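 Luminescent ATP detection (PKLight) after a 1 h room-temperature reaction of 0.2 nM LmPYK E451W mutant with 0.5 mM PEP and 0.1 mM ADP at pH 7.2. Activity is normalized to DMSO-only control wells.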

[19] = target: Pyruvate kinase PKM (Homo sapiens) (UniProt P14618); test: qHTS Assay for Activators of Human Muscle Pyruvate Kinase (AID 954; active means well fitted curve in the direction sought with a large enough effect, not every such curve was filed as active;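 further: 0% = uninhibited enzyme and -100% = no enzyme or full thiadiazolimine inhibition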)
Summary of the method: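 A coupled luminescent readout tracked ATP made from ADP by purified PKM2. Final conditions included 0.1 nM enzyme, PEP and ADP at 0.5 and 0.1 mM, pH 7.2 imidazole buffer with BSA, and a one-hour room-temperature reaction.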

[20] = target: Alpha-galactosidase A (Homo sapiens) (UniProt P06280); test: Counterscreen for Glucocerebrosidase Inhibitors: qHTS Assay for Human alpha-Galactosidase at pH 4.5 (AID 992); further: 0% is about no effect
Summary of the method: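 Citrate buffer pH 4.5, Tween-20 0.005%. Enzyme 2 nM, substrate 80 uM, 20 min RT. Stop pH 10. Fluorescence Ex 365/Em 440. AC50 by Hill fit.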

[21] = target: alpha-glucosidase (Oryza sativa, rice) (UniProt Q653V4); test: Counterscreen for Glucocerebrosidase Inhibitors: qHTS Assay for Rice alpha-Glucosidase at pH 5.0 (AID 997);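 further: 0% = full activity with enzyme and -100% = basal without enzyme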
Summary of the method: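 Endpoint fluorogenic assay at pH 5.0: compounds (0.7 nM to 77 uM) titrated against 4 nM rice enzyme and 400 uM 4-MU-alpha-glucoside for 20 min at room temperature; NaOH/glycine stop, read ex 365/em 440 nm, Hill-fitted AC50.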

[22] = target: 3',5'-cyclic-AMP phosphodiesterase 4B (Homo sapiens) (UniProt Q07343); test: qHTS Assay for Inhibitors of PDE-IV (AID 607; active means well fitted activation curve with a large enough effect in the main read-out, with a control signal flat, not every such curve was filed as active; further: % of control where 0% means no effect)
Summary of the method: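 ACTOne HEK293 cells carry a modified cAMP-gated CNG channel and express endogenous PDE4; plated 1000 cells/well, compounds up to 22.9 uM final. Membrane-potential dye fluorescence (ex 535/em 590) was read; parental cells received 10 uM forskolin + 100 uM RO 20-1724.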

[23] = target: Cytochrome P450 2C9 (Homo sapiens) (UniProt P11712); test: qHTS Assay for Inhibitors and Substrates of Cytochrome P450 2C9 (AID 883); further: potency means the concentration at half of the fitted maximal effect; nearly all actives have a fitted effect of over 60% in size
Summary of the method: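 Inhibition of CYP2C9 is scored as loss of luminescence, with 57uM sulphaphenazole defining 100% inhibition. Substrate Luciferin-H is used at 100uM, equal to its KM; enzyme at 10nM in 25mM KPO4, 60 min at 37C with NADPH regeneration.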

[24] = NCATS anti-infectives library activity on HEK293 viability as a counter-qHTS vs the C. elegans viability qHTS (AID 1745854); further: on the % scale 0 is the no-effect control and ±100 the full control effect
Summary of the method: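 Cytotoxicity counter-screen to a worm viability qHTS: CellTiter-Glo luminescence read 10 min after reagent addition. Compounds (final up to 41.7 uM, a 1:5 dilution series) incubated 24 hr at 37C with 1,500 HEK293 cells per well; digitonin control.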

[25] = measured here: cell count channel max response
[26] = measured here: lipid channel max response

Glucocorticoid receptor (Homo sapiens), sequence (P04150 whole entry, looked up, the tested form may be a part): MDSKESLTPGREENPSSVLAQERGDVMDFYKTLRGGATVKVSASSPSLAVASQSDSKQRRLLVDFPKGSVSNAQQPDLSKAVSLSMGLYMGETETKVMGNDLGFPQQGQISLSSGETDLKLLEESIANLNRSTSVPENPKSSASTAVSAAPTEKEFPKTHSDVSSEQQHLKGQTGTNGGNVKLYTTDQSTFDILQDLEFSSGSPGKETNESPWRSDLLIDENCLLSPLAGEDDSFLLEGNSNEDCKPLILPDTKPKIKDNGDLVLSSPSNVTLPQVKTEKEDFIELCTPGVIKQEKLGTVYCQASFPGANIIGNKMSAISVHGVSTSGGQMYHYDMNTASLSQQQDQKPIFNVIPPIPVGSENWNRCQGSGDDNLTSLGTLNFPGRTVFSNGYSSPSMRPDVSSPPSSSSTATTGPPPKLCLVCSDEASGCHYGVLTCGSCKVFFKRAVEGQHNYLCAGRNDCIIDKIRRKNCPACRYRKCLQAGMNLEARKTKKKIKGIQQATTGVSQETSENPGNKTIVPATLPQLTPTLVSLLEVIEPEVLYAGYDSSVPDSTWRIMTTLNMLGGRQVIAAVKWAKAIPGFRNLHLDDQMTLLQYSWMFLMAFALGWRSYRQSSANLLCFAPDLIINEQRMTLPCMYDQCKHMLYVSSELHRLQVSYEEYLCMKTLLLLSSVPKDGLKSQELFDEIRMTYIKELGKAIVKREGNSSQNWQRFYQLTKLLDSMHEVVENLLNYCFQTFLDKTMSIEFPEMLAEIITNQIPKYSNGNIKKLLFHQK
DNA dC->dU-editing enzyme APOBEC-3G (Homo sapiens), sequence (Q9HC16 whole entry, looked up): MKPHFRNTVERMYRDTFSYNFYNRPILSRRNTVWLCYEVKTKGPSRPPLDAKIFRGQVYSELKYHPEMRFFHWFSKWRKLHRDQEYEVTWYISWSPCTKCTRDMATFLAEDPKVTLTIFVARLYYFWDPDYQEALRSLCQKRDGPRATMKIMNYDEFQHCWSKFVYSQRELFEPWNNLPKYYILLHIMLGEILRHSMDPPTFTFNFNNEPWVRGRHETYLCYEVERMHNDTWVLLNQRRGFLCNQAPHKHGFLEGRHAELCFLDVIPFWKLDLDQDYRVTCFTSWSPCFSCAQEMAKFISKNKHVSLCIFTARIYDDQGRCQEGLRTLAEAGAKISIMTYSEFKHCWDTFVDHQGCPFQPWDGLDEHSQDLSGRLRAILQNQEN
Cytochrome P450 3A4 (Homo sapiens), sequence (P08684 whole entry, looked up): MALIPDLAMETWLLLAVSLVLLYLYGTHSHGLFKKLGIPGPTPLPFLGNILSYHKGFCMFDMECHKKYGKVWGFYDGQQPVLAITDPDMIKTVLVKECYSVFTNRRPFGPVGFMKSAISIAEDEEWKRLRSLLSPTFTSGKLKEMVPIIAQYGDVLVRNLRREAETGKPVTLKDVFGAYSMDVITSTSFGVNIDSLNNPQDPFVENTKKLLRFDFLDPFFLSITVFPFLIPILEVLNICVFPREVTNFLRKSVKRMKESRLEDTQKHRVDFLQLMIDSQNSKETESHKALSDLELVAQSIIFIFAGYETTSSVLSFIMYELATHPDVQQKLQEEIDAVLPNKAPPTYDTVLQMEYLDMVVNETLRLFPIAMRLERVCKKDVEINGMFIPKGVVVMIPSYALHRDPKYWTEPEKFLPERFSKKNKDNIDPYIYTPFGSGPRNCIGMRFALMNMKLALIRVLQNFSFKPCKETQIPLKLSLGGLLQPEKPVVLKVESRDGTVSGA
3',5'-cyclic-AMP phosphodiesterase 4B (Homo sapiens), sequence (Q07343 whole entry, looked up): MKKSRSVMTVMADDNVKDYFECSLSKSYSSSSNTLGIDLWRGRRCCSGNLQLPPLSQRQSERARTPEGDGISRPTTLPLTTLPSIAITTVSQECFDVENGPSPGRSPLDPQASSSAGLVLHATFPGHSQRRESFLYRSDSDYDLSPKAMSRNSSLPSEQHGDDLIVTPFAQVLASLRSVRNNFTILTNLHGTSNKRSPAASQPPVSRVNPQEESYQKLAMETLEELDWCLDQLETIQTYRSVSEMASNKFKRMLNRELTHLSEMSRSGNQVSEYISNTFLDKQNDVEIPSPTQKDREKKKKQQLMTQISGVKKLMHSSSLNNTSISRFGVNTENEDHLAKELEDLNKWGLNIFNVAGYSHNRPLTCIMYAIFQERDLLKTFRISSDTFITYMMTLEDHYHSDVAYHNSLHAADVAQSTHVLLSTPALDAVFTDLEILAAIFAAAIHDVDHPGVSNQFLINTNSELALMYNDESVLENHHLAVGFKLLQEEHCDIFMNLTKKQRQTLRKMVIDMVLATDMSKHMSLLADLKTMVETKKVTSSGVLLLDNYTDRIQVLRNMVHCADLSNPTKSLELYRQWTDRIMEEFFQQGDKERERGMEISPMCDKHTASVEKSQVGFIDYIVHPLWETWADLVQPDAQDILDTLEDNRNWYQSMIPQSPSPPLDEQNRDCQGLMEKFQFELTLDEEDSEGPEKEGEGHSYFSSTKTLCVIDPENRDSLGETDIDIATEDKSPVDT
Cytochrome P450 1A2 (Homo sapiens), sequence (P05177 whole entry, looked up): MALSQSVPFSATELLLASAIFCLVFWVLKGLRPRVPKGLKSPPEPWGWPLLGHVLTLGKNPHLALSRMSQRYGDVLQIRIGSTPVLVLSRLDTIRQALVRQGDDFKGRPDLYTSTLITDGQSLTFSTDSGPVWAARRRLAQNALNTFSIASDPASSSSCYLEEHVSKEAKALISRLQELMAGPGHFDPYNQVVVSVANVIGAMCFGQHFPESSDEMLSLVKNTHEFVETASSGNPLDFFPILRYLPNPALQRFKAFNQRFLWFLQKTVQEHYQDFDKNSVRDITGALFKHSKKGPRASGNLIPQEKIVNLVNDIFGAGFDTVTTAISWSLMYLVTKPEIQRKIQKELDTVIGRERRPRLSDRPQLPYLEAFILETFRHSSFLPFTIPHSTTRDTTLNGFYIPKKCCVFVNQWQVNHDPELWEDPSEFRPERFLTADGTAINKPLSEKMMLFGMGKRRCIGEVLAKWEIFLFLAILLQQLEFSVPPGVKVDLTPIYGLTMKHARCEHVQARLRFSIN
Ubiquitin carboxyl-terminal hydrolase 1 (Homo sapiens), sequence (O94782 whole entry, looked up): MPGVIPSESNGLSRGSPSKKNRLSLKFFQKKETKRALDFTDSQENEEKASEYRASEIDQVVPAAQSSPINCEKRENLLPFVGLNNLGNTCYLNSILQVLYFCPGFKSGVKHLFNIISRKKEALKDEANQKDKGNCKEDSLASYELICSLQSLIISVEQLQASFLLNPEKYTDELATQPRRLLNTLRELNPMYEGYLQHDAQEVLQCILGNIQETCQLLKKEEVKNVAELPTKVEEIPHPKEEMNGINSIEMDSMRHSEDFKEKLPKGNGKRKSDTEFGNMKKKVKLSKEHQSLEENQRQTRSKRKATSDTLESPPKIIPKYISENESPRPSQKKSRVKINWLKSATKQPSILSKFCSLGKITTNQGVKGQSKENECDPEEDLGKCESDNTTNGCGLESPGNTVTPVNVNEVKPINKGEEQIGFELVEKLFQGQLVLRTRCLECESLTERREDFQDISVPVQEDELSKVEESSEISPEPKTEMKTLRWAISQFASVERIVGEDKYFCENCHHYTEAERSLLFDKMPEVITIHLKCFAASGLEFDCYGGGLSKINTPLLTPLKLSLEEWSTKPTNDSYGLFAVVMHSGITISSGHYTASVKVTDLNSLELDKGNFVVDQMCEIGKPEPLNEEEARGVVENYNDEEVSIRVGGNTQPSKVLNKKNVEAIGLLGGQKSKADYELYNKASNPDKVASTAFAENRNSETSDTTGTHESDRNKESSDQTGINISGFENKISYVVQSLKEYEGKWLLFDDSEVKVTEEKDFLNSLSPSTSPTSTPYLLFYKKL
Cytochrome P450 2C19 (Homo sapiens), sequence (P33261 whole entry, looked up): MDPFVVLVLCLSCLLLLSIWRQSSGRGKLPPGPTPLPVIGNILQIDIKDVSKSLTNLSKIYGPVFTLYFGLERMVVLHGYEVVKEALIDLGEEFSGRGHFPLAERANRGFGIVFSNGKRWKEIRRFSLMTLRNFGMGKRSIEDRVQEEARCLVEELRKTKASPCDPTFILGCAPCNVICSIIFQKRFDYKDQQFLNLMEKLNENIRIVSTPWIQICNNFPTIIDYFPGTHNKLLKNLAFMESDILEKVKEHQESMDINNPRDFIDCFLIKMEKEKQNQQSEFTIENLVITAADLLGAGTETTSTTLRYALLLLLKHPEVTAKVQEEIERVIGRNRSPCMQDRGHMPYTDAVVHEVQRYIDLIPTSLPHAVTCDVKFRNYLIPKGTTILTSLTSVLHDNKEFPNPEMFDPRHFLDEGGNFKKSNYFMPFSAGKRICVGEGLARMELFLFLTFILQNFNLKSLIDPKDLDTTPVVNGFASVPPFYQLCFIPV
Cytochrome P450 2D6 (Homo sapiens), sequence (P10635 whole entry, looked up): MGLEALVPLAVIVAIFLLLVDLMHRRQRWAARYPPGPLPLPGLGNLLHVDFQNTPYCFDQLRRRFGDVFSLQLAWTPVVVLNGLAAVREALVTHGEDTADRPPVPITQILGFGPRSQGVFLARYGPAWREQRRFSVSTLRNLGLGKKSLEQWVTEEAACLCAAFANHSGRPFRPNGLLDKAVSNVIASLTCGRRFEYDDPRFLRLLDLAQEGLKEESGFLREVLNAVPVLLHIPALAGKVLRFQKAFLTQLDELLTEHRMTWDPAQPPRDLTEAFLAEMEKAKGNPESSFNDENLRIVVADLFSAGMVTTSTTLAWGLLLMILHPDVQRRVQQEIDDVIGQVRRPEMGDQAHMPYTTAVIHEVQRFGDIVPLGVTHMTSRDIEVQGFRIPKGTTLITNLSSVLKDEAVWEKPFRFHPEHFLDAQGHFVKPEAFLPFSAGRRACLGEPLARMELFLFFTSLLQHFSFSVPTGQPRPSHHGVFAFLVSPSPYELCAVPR

CN(C)CCCSc1ccccc1NC(=O)/C=C\c1ccccc1
inactive: Potency [1] > 46 µM | Potency [2] > 46 µM | Potency [3] | Potency [5] | activity change, negative = inhibition [6] 4.73% | Potency [7] | Potency [8] | Potency [9]
14.3%: max response [6, 25]
23.1%: max response [6, 26]
active: Potency [4] 0.316 µM

COc1cccc(OC)c1OCCNC[C@@H]1COc2ccccc2O1
inactive: activity change, negative = inhibition [10] -5.1% | activity, negative = inhibition [12] 9.55% | Potency [1] > 46 µM | Potency [2] > 46 µM | Potency [3] | outcome [13] | Potency [15] | Potency [16] | Potency [18] | outcome [19] | outcome [20] | outcome [21] | Potency [8] | Potency [9]
active: Potency [11] 12.6 µM and 25.1 µM | Potency [14] 2 µM and 2.51 µM | Potency [4] 0.251 µM | Potency [5] 0.794 µM | Potency [17] 10 µM

N[C@@H](Cn1ccc(=O)n(Cc2ccccc2C(=O)O)c1=O)C(=O)O
inactive: Potency [11] | Potency [1] > 46 µM | Potency [2] > 46 µM | Potency [3] | Potency [22] | Potency [7] | Potency [8] | Potency [9]

Nc1nc(Nc2ccccc2)nc2c1ncn2[C@@H]1O[C@@H](CO)[C@H](O)[C@H]1O
-2.49%: max response [6, 25]
inactive: Potency [1] > 46 µM | Potency [2] > 46 µM | activity change, negative = inhibition [6] -4.73% | Potency [8] | Potency [9]
-4.59%: max response [6, 26]
active: Potency [23] 0.794 µM | Potency [5] 0.631 µM

N#Cc1ccccc1OC[C@H](O)CNCCNC(=O)Nc1ccccc1
6.59%: max response [6, 25]
inactive: Potency [1] > 46 µM | Potency [2] > 46 µM | Potency [3] | Potency [22] | activity change, negative = inhibition [6] 0.479% | Potency [7] | Potency [8] | Potency [9]
10.2%: max response [6, 26]

O=C(/C=C/c1ccccc1)NC(NC(=S)Nc1cccc2cccnc12)C(Cl)(Cl)Cl (stereo unspecified)
inactive: Potency [9] | outcome [24]

c1ccc2nc(C3=NCCN3)cnc2c1
inactive: Potency [1] > 46 µM | Potency [2] > 46 µM | Potency [3] | Potency [7] | Potency [8] | Potency [9]
active: Potency [11] 398 nM

CCC(C)(C)N=C(NC#N)Nc1cccnc1
active: Potency [11] 12600 nM | Potency [14] 5.01 µM
inactive: Potency [1] > 46 µM | Potency [2] > 46 µM | Potency [3] | Potency [22] | Potency [15] | Potency [7] | Potency [8] | Potency [9]
